Test systems include SR leukemia; RPMI-8226 leukemia; OVCAR-8 ovarian; OVCAR-5 ovarian; OVCAR-4 ovarian; SK-OV-3 ovarian; IGROV1 ovarian; OVCAR-3 ovarian; HS 578T breast; NCI/ADR-RES ovarian; T-47D breast; BT-549 breast; MDA-MB-435 melanoma; SW-620 colon; MCF7 breast; HCT-116 colon; HCC-2998 colon; KM12 colon.
Common to all, as to test: NCI-60 one-dose screen, 48 h (100 = growth as untreated, 0 = no growth, -100 = all killed)
Common to all, as to settings: 10 µM unless noted

This is part of a sample that, as a whole, favours compounds with a hit. Of some 83,000 tested, about 20% had one in any assay.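 Values shown are percent growth following 48 h exposure of cells in 96-well plates to a single concentration of compound; below 10 was considered active.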 A number with no mark means an inactive call. The source made the active and inactive calls.

In the case of `CC(=O)Oc1csc(N(C(C)=O)c2cccc(C(F)(F)F)c2)n1`, the growth is 107% with SR leukemia; 75.8% with RPMI-8226 leukemia; 94.1% in the assay on OVCAR-8 ovarian; 96.2% in the assay on OVCAR-5 ovarian; 89.4% with OVCAR-4 ovarian; 99.6% in the assay on SK-OV-3 ovarian. Further, the growth in the assay with IGROV1 ovarian is 98.4%; in the assay with OVCAR-3 ovarian, 103%; in the assay with HS 578T breast, 93%; in the assay with NCI/ADR-RES ovarian, 104%; in the assay with T-47D breast, 87.7%; with BT-549 breast it was -89.8% (active). For the same compound, the growth was 98.1% in the assay on MDA-MB-435 melanoma; 98.7% in the assay on SW-620 colon; 90.8% with MCF7 breast; 86.6% in the assay on HCT-116 colon; 108% with HCC-2998 colon; 99.3% in the assay with KM12 colon.

On to `COc1cc(-c2ncn(/C=C\C(=O)OC(C)C)n2)cc(C(F)(F)F)c1`, for which the growth in the assay with SR leukemia was 2.46% (active); with RPMI-8226 leukemia, 67.5%; in the assay with OVCAR-8 ovarian, 9.36% (active); with OVCAR-5 ovarian, 18.4%; in the assay with OVCAR-4 ovarian, 0.627% (active); in the assay on SK-OV-3 ovarian, 28.1%. In addition, the growth in the assay on IGROV1 ovarian was 14.3%; in the assay on OVCAR-3 ovarian it was -42.1% (active); in the assay on HS 578T breast, -7.75% (active); in the assay with NCI/ADR-RES ovarian, 2.76% (active); in the assay with T-47D breast, 16.3%; in the assay on BT-549 breast, -62.6% (active). Further, the growth was -34.7% (active) in the assay on MDA-MB-435 melanoma; 0.254% (active) with SW-620 colon; -24.5% (active) with MCF7 breast; 2.85% (active) in the assay with HCT-116 colon; -39.8% (active) with HCC-2998 colon; 0.0792% (active) in the assay with KM12 colon.

For the compound `CCN1C(=O)N(CC)C2C1NN=c1s/c(=C\c3cccnc3)c(=O)n12` (configuration not stated), the growth in the assay with SR leukemia was 15.1%; in the assay with RPMI-8226 leukemia, 47.5%; in the assay on OVCAR-8 ovarian, 35.8%; in the assay on OVCAR-5 ovarian, 42.1%; in the assay with OVCAR-4 ovarian, 44.1%; with SK-OV-3 ovarian it was 42.7%. The growth in the assay on IGROV1 ovarian is 30.7%; in the assay with OVCAR-3 ovarian, -22.9% (active); in the assay with HS 578T breast, 19.7%; with NCI/ADR-RES ovarian, 16.2%; in the assay on T-47D breast it was 53.4%; with BT-549 breast, 57.3%. Further, the growth in the assay with MDA-MB-435 melanoma is -46.6% (active); in the assay on SW-620 colon, 26.5%; in the assay on MCF7 breast it was 21.7%; in the assay with HCT-116 colon, 15.8%; with HCC-2998 colon, 26.8%; in the assay on KM12 colon, 19.5%.

Consider `COc1ccc(C(=O)N2NC(=O)/C(=C/c3ccc(F)cc3)N=C2c2ccccc2)cc1`, for which the growth is 51.5% in the assay on SR leukemia; 70.3% in the assay with RPMI-8226 leukemia; 97.4% in the assay with OVCAR-8 ovarian; 95.9% with OVCAR-5 ovarian; 109% with OVCAR-4 ovarian; 103% with SK-OV-3 ovarian. Besides, the growth in the assay on IGROV1 ovarian was 99%; in the assay with OVCAR-3 ovarian it was 105%; in the assay with HS 578T breast, 101%; in the assay with NCI/ADR-RES ovarian it was 81.3%; in the assay on T-47D breast, 95.6%; with BT-549 breast, 83%. The growth with MDA-MB-435 melanoma is 87.6%; in the assay with SW-620 colon, 69.3%; in the assay with MCF7 breast, 96.6%; in the assay on HCT-116 colon it was 81.2%; with HCC-2998 colon it was 97.4%; with KM12 colon, 85.5%.

`NC1=NC(SCc2ccccc2CCl)c2ncn(Cc3ccccc3CCl)c2N1` (configuration not stated): the growth in the assay on SR leukemia is 9.1% (active); in the assay with RPMI-8226 leukemia, 76.7%; with OVCAR-8 ovarian it was 22.8%; in the assay with OVCAR-5 ovarian, 110%; in the assay on OVCAR-4 ovarian, 42.9%; in the assay with SK-OV-3 ovarian it was 89.7%. For the same compound, the growth in the assay with IGROV1 ovarian was -26.3% (active); in the assay with OVCAR-3 ovarian it was 2.22% (active); with HS 578T breast it was 33.8%; in the assay with NCI/ADR-RES ovarian, 69%; in the assay on T-47D breast, 35.8%; in the assay on BT-549 breast, 56.4%. Moreover, the growth in the assay with MDA-MB-435 melanoma was 30.9%; with SW-620 colon, 2.06% (active); in the assay with MCF7 breast, 25.2%; in the assay on HCT-116 colon, 7.53% (active); in the assay on HCC-2998 colon, 79.4%; in the assay on KM12 colon it was 48.5%.

For `CN1CCN(Cc2ccc(NC(=O)c3cncc(C#Cc4cnc(N)c5cnccc45)c3)cc2C(F)(F)F)CC1`, the growth in the assay on SR leukemia is 11%; with RPMI-8226 leukemia, -16.7% (active); with OVCAR-8 ovarian, 23.8%; with OVCAR-5 ovarian, 2.45% (active); in the assay with OVCAR-4 ovarian, 11.9%; in the assay on SK-OV-3 ovarian, -26.8% (active). Further, the growth in the assay on IGROV1 ovarian is -8.29% (active); with OVCAR-3 ovarian it was 35.7%; with HS 578T breast it was -18% (active); in the assay with NCI/ADR-RES ovarian, 65.9%; in the assay on T-47D breast, 22.8%; in the assay with BT-549 breast, 27.4%. Also, the growth with MDA-MB-435 melanoma was -9.64% (active); in the assay on SW-620 colon it was -10.9% (active); in the assay with MCF7 breast, 25.3%; in the assay with HCT-116 colon it was 0.743% (active); with HCC-2998 colon, 19.9%; with KM12 colon, 3.81% (active).

Regarding `COc1ccc(-c2nc(-c3nc4cc(C)c(C)cc4[nH]3)cc3c2[nH]c2ccccc23)cc1`, the growth was -43.7% (active) in the assay with SR leukemia; -26.3% (active) in the assay on RPMI-8226 leukemia; 36.9% in the assay on OVCAR-8 ovarian; 77.6% with OVCAR-5 ovarian; 60.6% in the assay with OVCAR-4 ovarian; 109% with SK-OV-3 ovarian. The growth in the assay with IGROV1 ovarian is 66.9%; with OVCAR-3 ovarian, -4% (active); with HS 578T breast, 56.9%; in the assay on NCI/ADR-RES ovarian it was 41.7%; in the assay with T-47D breast it was 52.1%; in the assay with BT-549 breast, 70.9%. For the same compound, the growth with MDA-MB-435 melanoma was 49.2%; with SW-620 colon it was 77.3%; in the assay with MCF7 breast, 39.1%; with HCT-116 colon, 18.1%; with HCC-2998 colon, 16.6%; with KM12 colon, 44.2%.

On to `COc1ccc(/C=C2\Oc3cc(OCCCN4CCCC4)ccc3C2=O)cc1`, for which the growth in the assay on SR leukemia is -28.4% (active); in the assay on RPMI-8226 leukemia, 86.9%; with OVCAR-8 ovarian it was 95.9%; in the assay with OVCAR-5 ovarian, 92.9%; in the assay with OVCAR-4 ovarian, 90.1%; with SK-OV-3 ovarian, 106%. Further, the growth in the assay on IGROV1 ovarian was 88.4%; with OVCAR-3 ovarian it was 94.3%; with HS 578T breast, 89.3%; with NCI/ADR-RES ovarian it was 96.2%; in the assay with T-47D breast, 94%; with BT-549 breast it was 95.5%. Besides, the growth with MDA-MB-435 melanoma was 97.6%; with SW-620 colon it was 77.1%; with MCF7 breast it was 69.8%; in the assay with HCT-116 colon it was 55.7%; in the assay on HCC-2998 colon it was 91.3%; with KM12 colon it was 82.7%.

With `CSc1nc2c(c(=O)[nH]1)C(c1ccc(C)cc1)C=C(C(=O)O)N2` (configuration not stated), the growth is 117% in the assay on SR leukemia; 112% with RPMI-8226 leukemia; 105% in the assay on OVCAR-8 ovarian; 114% in the assay on OVCAR-5 ovarian; 113% in the assay on OVCAR-4 ovarian; 115% with SK-OV-3 ovarian. The growth is 107% with IGROV1 ovarian; 123% with OVCAR-3 ovarian; 86.3% with HS 578T breast; 109% in the assay with NCI/ADR-RES ovarian; 96.6% with T-47D breast; 93.6% with BT-549 breast. Further, the growth was 102% with MDA-MB-435 melanoma; 99.8% in the assay on SW-620 colon; 101% in the assay with MCF7 breast; 109% in the assay on HCT-116 colon; 102% in the assay with HCC-2998 colon; 112% in the assay on KM12 colon.
